This is an account of results in PubChem BioAssay (NCI).

The panel holds about 83,000 compounds, 20% with a hit somewhere; the sample as a whole holds those more often.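 Cell lines were cultured in 96-well plates, exposed to a single compound concentration, and assessed for percent growth 48 hours later.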 A number with no mark means an inactive call. Activity calls are given as the source filed them. The calls were made as follows: active = growth percent below 10; inactive = the rest.

Assay in all cases: NCI-60 one-dose screen, 48 h (100 = growth as untreated, 0 = no growth, -100 = all killed)
In one assay the test system is A549/ATCC NSCLC. Conditions: 10 µM unless noted.
The subject of another assay is K-562 leukemia. The following applies: 10 µM unless noted.
The next assay has as its system SF-295 CNS. Conditions: 10 µM unless noted.
The test system of a further assay is SF-539 CNS. The following applies: 10 µM unless noted.
The next assay relates to UACC-257 melanoma. Conditions: 10 µM unless noted.
A further assay deals with HCT-15 colon. Conditions: 10 µM.
A further assay has as its system HT29 colon. Conditions: 10 µM unless noted.
A further assay has as its system PC-3 prostate. The following applies: 10 µM unless noted.
In another assay the test system is SK-MEL-5 melanoma. Conditions: 10 µM unless noted.
For a further assay, the system named is SK-MEL-2 melanoma. Conditions: 10 µM unless noted.
The next assay concerns ACHN renal. The following applies: 10 µM unless noted.
The next assay has as its system HL-60(TB) leukemia. The following applies: 10 µM unless noted.
The next assay relates to OVCAR-8 ovarian. The following applies: 10 µM unless noted.
In the next assay the test system is OVCAR-4 ovarian. Conditions: 10 µM unless noted.
The next assay relates to IGROV1 ovarian. Conditions: 10 µM.
Another assay has as its system HS 578T breast. Conditions: 10 µM unless noted.
A further assay deals with T-47D breast. Conditions: 10 µM unless noted.
A further assay has as its system HCC-2998 colon. Conditions: 10 µM unless noted.
For the next assay, the system named is SNB-75 CNS. Conditions: 10 µM unless noted.
Another assay has as its system A498 renal. Conditions: 10 µM unless noted.

In the case of `N#C[Se]CCCNS(=O)(=O)C1CC2C=CC1C2` (centres undefined), the growth in the assay on A549/ATCC NSCLC is -34.1% (active); in the assay with K-562 leukemia it was 5.87% (active); in the assay with SF-295 CNS, -80.7% (active); in the assay with SF-539 CNS, -77.9% (active); in the assay with UACC-257 melanoma it was -55.3% (active); in the assay on HCT-15 colon it was -1.27% (active). Moreover, the growth in the assay on HT29 colon was 1.16% (active); in the assay on PC-3 prostate it was -19.2% (active); in the assay with SK-MEL-5 melanoma it was -70.8% (active); in the assay with SK-MEL-2 melanoma, -24.4% (active); with ACHN renal, -67% (active); with HL-60(TB) leukemia, -41.1% (active). Also, the growth was -27.1% (active) in the assay on OVCAR-8 ovarian; 10% with OVCAR-4 ovarian; -52.5% (active) with IGROV1 ovarian; -25.9% (active) in the assay on HS 578T breast; 30.6% in the assay on T-47D breast; 4.61% (active) in the assay on HCC-2998 colon.

As for `COP(=S)(OC)Oc1ccc(SC)c(C)c1`, the growth was 99.6% with K-562 leukemia; 91.5% with SF-295 CNS; 94.4% with SF-539 CNS; 105% in the assay with HCT-15 colon; 103% in the assay with HT29 colon; 89.6% in the assay with SNB-75 CNS. Besides, the growth in the assay with PC-3 prostate was 85.9%; in the assay on SK-MEL-5 melanoma, 98.9%; in the assay on SK-MEL-2 melanoma, 103%; in the assay on ACHN renal, 101%; in the assay with A498 renal, 94.3%; in the assay with IGROV1 ovarian, 99.7%. Besides, the growth with HS 578T breast is 110%; in the assay on T-47D breast it was 96.6%; with HCC-2998 colon, 104%.

In the case of `c1ccc(CCN2CCCCC2Cc2ccccc2)cc1` (centres undefined), the growth with A549/ATCC NSCLC was 96.2%; in the assay on K-562 leukemia, 101%; in the assay with SF-295 CNS, 91.4%; in the assay on SF-539 CNS, 101%; in the assay with UACC-257 melanoma, 98.5%; in the assay with HCT-15 colon, 104%. Also, the growth is 72.8% with HT29 colon; 107% in the assay with SNB-75 CNS; 103% in the assay on PC-3 prostate; 94.8% in the assay on SK-MEL-5 melanoma; 87.7% in the assay with SK-MEL-2 melanoma; 94.6% with ACHN renal. Moreover, the growth is 89.5% in the assay on A498 renal; 80.3% in the assay on HL-60(TB) leukemia; 106% with OVCAR-8 ovarian; 115% in the assay with OVCAR-4 ovarian; 92.5% in the assay on IGROV1 ovarian; 116% with HS 578T breast. Besides, the figures for the growth in the assay on T-47D breast and in the assay on HCC-2998 colon were 86.2% and 83.6%, respectively.

In the case of `OC1(c2ccc(Cl)cc2Cl)c2ccccc2C2=NCCN21` (centres undefined), the growth in the assay on A549/ATCC NSCLC was 103%; with K-562 leukemia, 81.1%; in the assay with SF-295 CNS, 95.3%; in the assay with SF-539 CNS, 102%; in the assay with UACC-257 melanoma it was 86.2%; in the assay with HCT-15 colon it was 101%. For the same compound, the growth is 92.2% in the assay with HT29 colon; 94.2% with SNB-75 CNS; 79% in the assay on PC-3 prostate; 83% with SK-MEL-5 melanoma; 98.2% in the assay with SK-MEL-2 melanoma; 103% in the assay with ACHN renal. For the same compound, the growth in the assay with A498 renal was 94.4%; in the assay on HL-60(TB) leukemia, 63.3%; in the assay on OVCAR-8 ovarian it was 102%; in the assay with OVCAR-4 ovarian, 105%; with IGROV1 ovarian it was 78.9%; in the assay on HS 578T breast, 77.7%. Besides, the growth with T-47D breast was 93.3%; in the assay on HCC-2998 colon, 75.3%.

With `CO[C@@H]([CH2][Hg][S]C#N)[C@@H]([CH2][Hg][S]C#N)OC`, the growth in the assay on A549/ATCC NSCLC was 102%; in the assay with K-562 leukemia, 46.5%; in the assay on SF-295 CNS it was 113%; in the assay on SF-539 CNS, 125%; with UACC-257 melanoma it was 86.8%; in the assay on HT29 colon, 79.4%. Also, the growth is 84.5% with SNB-75 CNS; 78.8% in the assay on PC-3 prostate; 107% in the assay with SK-MEL-5 melanoma; 106% in the assay with SK-MEL-2 melanoma; 118% in the assay with A498 renal; 62.9% in the assay on HL-60(TB) leukemia. For the same compound, the growth with OVCAR-8 ovarian is 107%; in the assay on OVCAR-4 ovarian, 95.4%; in the assay with IGROV1 ovarian, 63.9%; in the assay on HS 578T breast, 98.6%; in the assay with T-47D breast, 116%; in the assay with HCC-2998 colon it was 90.3%.

Consider `CCOC(=O)/C(C#N)=C/c1ccc(N(CCCl)CCCl)cc1`, for which the growth was 85.2% with A549/ATCC NSCLC; 98.6% in the assay on K-562 leukemia; 43.6% in the assay with SF-295 CNS; 84.9% in the assay on SF-539 CNS; 103% in the assay on UACC-257 melanoma; 91.1% in the assay with HCT-15 colon. Besides, the growth in the assay with HT29 colon is 92.5%; in the assay on SNB-75 CNS, 73.3%; with PC-3 prostate it was 69.7%; in the assay on SK-MEL-5 melanoma, 97.9%; in the assay on SK-MEL-2 melanoma, 99.2%; in the assay on ACHN renal, 72.8%. For the same compound, the growth with A498 renal was 95.5%; in the assay with HL-60(TB) leukemia it was 85.2%; in the assay on OVCAR-8 ovarian, 71.6%; in the assay with OVCAR-4 ovarian, 61.5%; in the assay with IGROV1 ovarian, 48.4%; in the assay on HS 578T breast it was 103%. Also, the figures for the growth with T-47D breast and in the assay on HCC-2998 colon were 80.6% and 105%, respectively.

For `Cc1cc(CCl)c(C)cc1CCl`, the growth is 55% in the assay with A549/ATCC NSCLC; 63.8% with K-562 leukemia; 25.7% with SF-295 CNS; 62.1% in the assay on UACC-257 melanoma; 75.2% in the assay on HCT-15 colon; 48.4% in the assay on SNB-75 CNS. Also, the growth in the assay with PC-3 prostate was 66.9%; with SK-MEL-5 melanoma it was 70.1%; in the assay with SK-MEL-2 melanoma, 70.1%; in the assay with A498 renal, 84.6%; in the assay with HL-60(TB) leukemia, 15.3%; with OVCAR-8 ovarian, 61.7%. Moreover, the growth is 83.4% in the assay with OVCAR-4 ovarian, 26.4% with IGROV1 ovarian, 81.7% with HS 578T breast and 71.4% in the assay on HCC-2998 colon.

As for `O=C(c1cccs1)C1NO[N+]([O-])=C1c1cccs1` (centres undefined), the growth in the assay with A549/ATCC NSCLC was 86.9%; in the assay with K-562 leukemia, 37.4%; in the assay on SF-295 CNS it was 107%; with SF-539 CNS it was 36.3%; with UACC-257 melanoma, 46.2%; in the assay on HCT-15 colon, 64.9%. For the same compound, the growth in the assay on SNB-75 CNS is -11.5% (active); with PC-3 prostate, 57.1%; in the assay on SK-MEL-5 melanoma, 112%; in the assay on ACHN renal, 22.8%; in the assay with A498 renal, 113%; in the assay with HL-60(TB) leukemia it was 9.45% (active). Moreover, the growth was 24.5% in the assay on OVCAR-8 ovarian; 7.37% (active) in the assay with IGROV1 ovarian; 83% in the assay with HS 578T breast; 26.3% in the assay with T-47D breast; 96.5% in the assay with HCC-2998 colon.
